Assay results: PubChem BioAssay (NCI)
Compounds without any hit were thinned out: in the full panel of roughly 83,000, 20% have a hit.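 How to read the values: 0–100, growth inhibition (40 = 60% inhibited); 0, no net growth; -100 to 0, cell death (-40 = 40% of starting cells died; -100 = all dead).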 Activity calls are given as the source filed them. How the source made its calls: active means growth percent below 10; inactive means the rest.

The compounds below were run on SF-539 CNS (assay: NCI-60 one-dose screen, 48 h (100 = growth as untreated, 0 = no growth, -100 = all killed)). Details: 10 µM unless noted.

Compound | growth
CCOC(=O)c1c(-c2ccc(O)cc2)c(C#N)c2c(C#N)c(N)nn2c1N | 66.9% (inactive)
CN(C)CCCn1c2c(c3cc(-c4ccco4)ccc3c1=O)C(=O)c1ccccc1-2 | 63.9% (inactive)
Nc1cc(N)c(S(=O)(=O)O)cc1N=Nc1cc([N+](=O)[O-])ccc1O | 102% (inactive)
COc1cc(/C=N/Nc2nc(-c3ccc(F)cc3)c(C#N)c(N3CCOCC3)n2)ccc1O | 93.7% (inactive)
COc1cc(-c2csc(NC(=O)Nc3ccc(Cl)cc3)n2)cc(OC)c1OC | 48.8% (inactive)
N#CCNc1ccc(C(=O)O)cc1 | 110% (inactive)
CCOC(=O)c1ccc(Nc2ncnc3ccc(NC(=O)c4ccccc4)cc23)cc1 | 101% (inactive)
COC(=O)/C=C/c1cc(OC(C)=O)c2c(c1)C(C(=O)OC)C(c1ccc(OC(C)=O)c(OC(C)=O)c1)O2 (stereo not given) | -6.94% (active)

The compounds below were run on UACC-257 melanoma in the same assay as above. Details: 10 µM unless noted.

Compound | growth
O=C1CC(c2ccc(O)c(O)c2)Oc2cc(O)c([C@@H]3O[C@H](CO)[C@@H](O)[C@H](O)[C@H]3O)c(O)c21 (stereo not given in full) | 106% (inactive)
O=C(NCc1ccccc1)c1ccc2c(c1)NC(=O)[C@@H]1CCCN21 | 104% (inactive)
CCc1ccc(OCc2ccccc2C(=O)Nc2ccc3nc(C)cc(N)c3c2)cc1 | -79.7% (active)
CSc1cccc(NC(=O)Nc2nc3c(C)cccc3s2)c1 | 98.7% (inactive)
COC(=O)[C@]1(C)CCC[C@]2(C)[C@H]3C[C@H]4C(C(C)C)=C[C@]3(CC[C@H]21)[C@@H]1C(=O)N(CCC#N)C(=O)[C@@H]14 | 85.4% (inactive)
CC1=C(CCCOC(=O)NCCCl)C2=C(C)C3(CC3)[C@@](C)(O)C(=O)C2=C1 | 48.5% (inactive)
COc1ccc2[nH]c(-c3ccccc3)c(C=C(C#N)C#N)c2c1 | 69.8% (inactive)
Cc1nn(-c2ccc(-c3ccc(OC(F)(F)F)cc3)cc2)c2nc(-c3ccccc3)nc(N)c12 | 101% (inactive)
O=S(=O)(O)c1ccc(N=NSc2ccc3ccccc3c2)cc1 | 113% (inactive)
O=c1c2ccccc2n(CC(O)CN2CCCC2)c2c(Br)cccc12 (stereo not given) | 98.6% (inactive)
CS(=O)(=O)O[C@@H]1C(=O)N(c2cc3c4ccccc4ccc3c3ccccc23)[C@H]1c1ccc(F)cn1 | 41.7% (inactive)
CC(C)(C)c1nn(-c2ccccc2)c2c1COCN2Cc1ccc(Cl)cc1 | 114% (inactive)
Cc1cc(NC(=O)CNc2nc(Oc3ccc(F)cc3)nc(-c3ccc(F)cc3)n2)ccc1Cl | 101% (inactive)
CC(=O)c1cc2c(N)c(C(=O)Nc3ccccn3)sc2nc1C | 86.4% (inactive)
CCOC(=O)c1sc(/N=C2\NC(=O)/C(=C/c3ccc(N4CCN(C)CC4)cc3)S2)nc1C | 110% (inactive)
O=C(/C(=C/c1ccc([N+](=O)[O-])cc1)SCc1ccc(F)cc1)c1ccc(Cl)cc1 | 87.4% (inactive)
Cc1cnc(-c2ccc(-c3ccc(NC(=O)Nc4c(F)cc(F)cc4F)cc3F)c3c2C(=O)NC3)[nH]1 | 43.8% (inactive)
COc1ccc(Nc2cc(NC(=O)CNc3cc(OC)c(Cl)c(OC)c3Cl)ncn2)cc1 | 88% (inactive)
Nc1n[nH]c2cccc(C#Cc3cccc(NC(=O)c4cc(N5CCOCC5)cc(C(F)(F)F)c4)c3)c12 | 45.1% (inactive)
CC(C)(C)CC(C)(C)Cc1ccc(OCCOCC[N+](C)(C)Cc2ccccc2)cc1 | 2.66% (active)
CCOCc1cc(C(C)(C)C)ccc1O | 89.3% (inactive)
C=C1C(=O)O[C@H]2[C@H]1CC/C(COC(=O)Nc1nc3ccccc3[nH]1)=C\CC[C@@]1(C)O[C@@H]21 | 76.2% (inactive)
C=C(C)[C@@H]1CC[C@]2(C(=O)n3ccnc3)CC[C@]3(C)[C@H](CC[C@@H]4[C@@]5(C)CCCNC(C)(C)[C@@H]5CC[C@]43C)[C@@H]12 | 5.14% (active)
C=C(C)[C@@H]1CC[C@]2(C(=O)O)CC[C@]3(C)[C@H](CC[C@@H]4[C@@]5(C)C[C@@H](CC#Cc6ccccc6C)C(=O)C(C)(C)[C@@H]5CC[C@]43C)[C@@H]12 | 39.9% (inactive)
Clc1ccc2c(NCCCNC3CCCCC3)ccnc2c1 | 107% (inactive)
CN(C)C(CNc1oc(-c2cccc3ccccc23)nc1C#N)c1ccco1 (stereo not given) | 98.5% (inactive)
c1cc(CNC23CC4CC(CC(C4)C2)C3)cc(C[N+](Cc2cccc(CNC34CC5CC(CC(C5)C3)C4)c2)(Cc2cccc(CNC34CC5CC(CC(C5)C3)C4)c2)Cc2cccc(CNC34CC5CC(CC(C5)C3)C4)c2)c1 (stereo not given) | 41.5% [42 µM] (inactive)
